Laboratory results: PubChem BioAssay (NCI)
About 83,000 compounds went through this panel and 20% of them were active in at least one assay; those are over-represented in the sample as a whole.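 Cell lines were cultured in 96-well plates, exposed to a single compound concentration, and assessed for percent growth 48 hours later.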 Calls of active or inactive are those of the source. How the source made its calls: active means growth percent below 10; inactive means the rest.

How the values were obtained:
Experiment in all cases: NCI-60 one-dose screen, 48 h (100 = growth as untreated, 0 = no growth, -100 = all killed)
Conditions in all cases: 10 µM unless noted
[1] = tested on: DU-145 prostate
[2] = tested on: K-562 leukemia
[3] = tested on: MALME-3M melanoma
[4] = tested on: MDA-MB-231 breast
[5] = tested on: RXF 393 renal
[6] = tested on: SF-268 CNS
[7] = tested on: SF-295 CNS
[8] = tested on: SF-539 CNS
[9] = tested on: UACC-257 melanoma
[10] = tested on: M14 melanoma

Measured: growth

c1ccc(COc2ccc(Nc3ncnc4c3cnn4-c3ccccc3)cc2)cc1
inactive: [1] 104% | [2] 90.3% | [3] 92.8% | [4] 101% | [5] 102% | [6] 108% | [7] 107% | [8] 99.6% | [9] 121% | [10] 101%

Clc1ccc(C2=NN(c3ccc(Cl)cc3)C(c3cccc(Nc4ccnc5cc(Cl)ccc45)c3)C2)cc1 (stereo not given)
inactive: [1] 96.2% | [2] 75.1% | [3] 87.1% | [4] 84.5% | [5] 82.5% | [6] 84.3% | [7] 88.6% | [8] 96.5% | [9] 76.8% | [10] 84.8%

Cc1sc2nc(N3CCCCC3)[nH]c(=O)c2c1C
inactive: [1] 111% | [2] 91.2% | [3] 100% | [4] 99.4% | [5] 101% | [6] 98% | [7] 97% | [8] 97.9% | [9] 89.1% | [10] 98.8%

c1ccc2c(-c3nc4ccccc4[nH]3)cccc2c1
inactive: [1] 33.6% | [2] 14.5% | [3] 38.1% | [4] 41.4% | [5] 31% | [6] 61.4% | [7] 61.4% | [8] 37.1% | [9] 35.7%
active: [10] 3.75%

COc1ccc(C(=O)/C=C/c2cccc(Nc3ccnc4cc(Cl)ccc34)c2)cc1
inactive: [1] 37% | [2] 21% | [3] 44% | [4] 13.7% | [5] 41.7% | [6] 39% | [7] 30.6% | [8] 28.4% | [9] 37.8% | [10] 23.2%

Cc1ccc2nc(SCC(=O)Nc3ccc(-c4nc5ccccc5s4)c(Cl)c3)[nH]c2c1
inactive: [1] 132% | [2] 109% | [3] 131% | [4] 113% | [5] 98.6% | [6] 105% | [7] 106% | [8] 109% | [9] 96.9% | [10] 111%

N#Cc1c(-c2ccccc2)cc(-c2ccccc2)n(CCC(=O)O)c1=O
inactive: [1] 81.5% | [2] 14.7% | [3] 51.4% | [4] 58.9% | [5] 53% | [6] 67.4% | [7] 37.3% | [8] 62.5% | [9] 55.5% | [10] 25.5%

Cc1ccccc1NC(=O)NC(CC(N)=O)c1ccc2c(c1)nc(-c1cccc(Oc3ccc(C(C)(C)C)cc3)c1)n2CCCN1CCCCC1C (stereo not given)
active: [2] -44.6% | [3] -52.6% | [9] -71.3% | [10] -81.8%
inactive: [1] 68.2% | [4] 28.1% | [5] 25.1% | [6] 46.7% | [7] 83.5% | [8] 13.1%

CCOC(=O)C1=CCC(n2cc(C)c(=O)[nH]c2=O)O1 (stereo not given)
active: [5] -5.82%
inactive: [1] 119% | [2] 99.4% | [3] 120% | [4] 97.3% | [6] 117% | [7] 116% | [8] 101% | [9] 96.3% | [10] 106%

COc1ccc2c3c(ccc2c1)C(=O)/C(=C\O)CC3
inactive: [1] 111% | [2] 82.7% | [3] 135% | [4] 102% | [5] 119% | [6] 93.6% | [7] 107% | [8] 96.4% | [9] 101% | [10] 122%

COc1cccc(N2CCN(c3cccc(C)n3)CC2)c1
inactive: [1] 106% | [2] 85.2% | [3] 102% | [4] 101% | [5] 76.4% | [6] 129% | [7] 83.2% | [8] 101% | [9] 97.7% | [10] 89.9%

O=C1C(=O)c2c(nc3ccc(Cl)cn23)-c2ccccc21
active: [1] -100% | [2] -100% | [3] -81.8% | [4] -59% | [5] -100% | [6] -95.3% | [7] -80.3% | [8] -100% | [9] -93.3% | [10] -98.7%

O=C1CSC(c2ccccc2O)N1c1nnc(Cn2ccnc2)o1 (stereo not given)
inactive: [1] 80.9% | [2] 43.5% | [3] 101% | [4] 61.6% | [5] 74.7% | [6] 55.7% | [7] 20.7% | [8] 55.6% | [9] 78.7% | [10] 59.8%

CC1(C)CC2(C)CC(=O)C1C(C(=O)O)C2C(=O)O (stereo not given)
inactive: [1] 120% | [2] 104% | [3] 110% | [4] 107% | [5] 103% | [6] 105% | [7] 105% | [8] 108% | [9] 107% | [10] 119%

O=C(NCCNC(=O)Oc1cccc2ccccc12)Oc1cccc2ccccc12
inactive: [1] 112% | [2] 102% | [3] 141% | [4] 68.8% | [5] 104% | [6] 83.9% | [7] 111% | [8] 101% | [9] 88.3% | [10] 107%
